FBPA coupling cs: counter-screen for Giardia aldolase inhibitors: coupling enzyme system; coupling enzyme system counterscreen, AmpLite Red fluorescence; AID 2472; activity change, negative = inhibition, % at 58.2 µM, hits read low; 290,000 compounds, 0.67% hits; in the data active = activity change below about -30%
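Counterscreen lacking aldolase: glyceraldehyde-3-phosphate coupling-enzyme reagent preincubated 10 min at RT with compound (at 57.5 uM final), then substrate/coupling system with AmpLite Red added; fluorescence read at 525/598 nm after 20 min RT.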
GALK inhibitor: blocks human galactokinase activity; 270,000 compounds, 0.007% hits; Potency, µM (highest dose often 57.5 µM), hits mostly inhibitors; P51570; AID 1868; Purified GALK, Kinase-Glo residual ATP luminescence
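5 nM enzyme, 35 uM ATP, 100 uM galactose, 20 mM HEPES pH8.0, 5 mM MgCl2; 1 h RT; residual ATP by Kinase-Glo Plus luminescence, qHTS format.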
USP1-UAF1 inh: USP1/UAF1 (human) deubiquitinase inhibition; AID 743255; Potency, µM (highest dose often 57.1 µM), most hits filed as inhibitors; 390,000 compounds, 0.23% hits; recombinant USP1/UAF1, Ub-Rhodamine cleavage fluorescence; O94782; note: nearly all actives have a fitted effect of over 60% in size
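USP1/UAF1 complex (1 nM) preincubated 15 min at room temperature with compound, then Ub-Rho substrate (150 nM final) added. Kinetic fluorescence at 480/540 nm over 6 reads at 60 s intervals; 50 mM HEPES pH 7.8, 0.5 mM EDTA, 0.1 mg/ml BSA, 1 mM TCEP, 0.01% Tween-20.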
VDR inh: vitamin D3 receptor (human) inhibition; VDR-SRC2-3 peptide fluorescence polarization, 2 h; AID 504847; 400,000 compounds, 0.93% hits; P11473; Potency, µM, usual class: inhibitors
Target sequence (P11473 whole entry, looked up): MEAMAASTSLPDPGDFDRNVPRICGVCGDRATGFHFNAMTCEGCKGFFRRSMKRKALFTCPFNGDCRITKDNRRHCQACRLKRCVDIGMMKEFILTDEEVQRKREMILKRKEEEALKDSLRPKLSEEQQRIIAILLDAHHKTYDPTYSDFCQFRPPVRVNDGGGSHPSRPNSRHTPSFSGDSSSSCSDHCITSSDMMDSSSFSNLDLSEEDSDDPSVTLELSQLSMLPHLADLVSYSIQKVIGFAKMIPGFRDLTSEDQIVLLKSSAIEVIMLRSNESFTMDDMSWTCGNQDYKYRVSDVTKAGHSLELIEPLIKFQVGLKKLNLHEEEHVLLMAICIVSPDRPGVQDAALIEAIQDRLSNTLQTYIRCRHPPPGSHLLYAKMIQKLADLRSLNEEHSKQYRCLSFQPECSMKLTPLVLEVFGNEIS
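Signal is fluorescence polarization, reporting how far test compounds block the interaction of VDR with the SRC2-3 coregulator peptide after a 2 h room-temperature incubation.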
USP2a inh: inhibitors of human ubiquitin-specific protease USP2a | 330,000 compounds, 0.01% hits | Potency, µM (highest dose often 38.3 µM), actives largely listed as inhibitors | AID 463254 | USP2 core, Ub-CHOP2 coupled fluorogenic reporter, 485/531 | O75604
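Cell-free coupled assay: 10nM USP2 core preincubated 30min RT with compound in Tris-HCl pH 8.0/CaCl2/CHAPS buffer, then 25nM Ub-CHOP2 and 25nM reporter substrate; fluorescence (Ex 485/Em 531) read after 60min RT, normalized to NEM inhibition, concentration-response curves fitted.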
PLK1 PBD block: PLK1 (human) polo-box domain binding inhibition; P53350; Plk1 PBD binding of FITC phosphopeptide, fluorescence polarization; Potency, µM, actives largely listed as inhibitors; 360,000 compounds, 2.8% hits; AID 720504; note: series mostly up to about 57 µM; nearly all actives have a fitted effect of over 65% in size
A number is an active result; n = inactive; u = inconclusive; x = not tested or not shown; ! = not active in a repeat. A selection: hits, their analogues and other compounds. The true share with any hit is near 3.2%. Unless noted, calls come from the whole dose curve; as a rule, active = well fitted curve in the direction sought with a large enough effect; inconclusive = small, poorly fitted or top-dose-only effect, or another doubt; inactive = no such curve, though single readings can be large; an effect the other way counts as inactive or inconclusive.

SMILES	FBPA coupling cs	GALK inhibitor	USP1-UAF1 inh	VDR inh	USP2a inh	PLK1 PBD block
CCC1=NN2C(=N)/C(=C\c3ccc(OCCOc4ccccc4)c(OC)c3)C(=O)N=C2S1	n	n	x	x	n	x
COc1ccc(-n2ncc3c(SCC(=O)N4CCN(c5ccccc5OC)CC4)ncnc32)cc1	n	n	n	n	n	n
O=C(Nc1ccc(NC(=O)c2cccs2)cc1)c1ccc(Cl)cc1	x	x	n	n	x	x
CCCC(=O)Nc1cccc(Oc2nc(C)cc(C)c2C#N)c1	n	n	n	u	n	n
CN(C)C(=S)NCc1ccccc1	n	n	n	u	n	2.7µM
COc1cc(/C=C(\C#N)C(=O)Nc2cccc(C(=O)O)c2)ccc1OCc1ccc(Cl)cc1	n	n	n	n	n	n
COc1cc(OC)c(/C=C2\SC(=O)N(CC(=O)Nc3ccccc3F)C2=O)c(OC)c1	n	n	n	n	n	n
CC(=O)Nc1ccc(NC(=O)C2CCC(N3C(=O)C4C5C=CC(C6CC56)C4C3=O)CC2)cc1 (stereo unspecified)	n	n	n	20µM	n	n
CCC(=O)Nc1sc2c(c1C(=O)Nc1ccc(Br)cc1)CCCCC2	x	x	n	14µM	x	x
Nc1cc(S(=O)(=O)Nc2ccc(Cl)cc2)ccc1N1CCOCC1	n	n	n	u	n	5.32µM
Cc1ccc(CNC(=O)Nc2ccc(Cl)cc2)cc1	x	n	n	n	n	n
COC(=O)C(C)N1C(=O)S/C(=C/c2cc(C)n(-c3ccccn3)c2C)C1=O (stereo unspecified)	n	n	n	n	n	n
Cc1nc2c(=O)[nH]c(=S)[nH]c2[nH]c1=O	x	x	n	n	x	21.2µM
Cc1ccc(/C=C/C2=CC3(C)CC2(C)C(c2ccc(C)cc2)CC3=O)cc1 (stereo unspecified)	n	x	x	x	x	x
Nc1ccc(NC(=O)c2cccs2)cc1	n	n	n	n	n	n
CCCCC[C@H](O)/C=C/[C@H]1C(=O)C=C[C@@H]1C/C=C\CCCC(=O)O	n	x	x	32µM	x	x
CCCN(Cc1cc2ccc(C)cc2[nH]c1=O)C(=O)c1ccccn1	-32	n	n	n	n	u
CCCCCc1c2c(cc(O)c1C(=O)O)OC(=O)c1cc(C(=O)CCCC)c(OC)cc1O2	n	x	n	79µM	n	21µM
COc1ccc(F)cc1S(=O)(=O)n1cc(C)nc1-c1ccccc1	n	n	n	u	n	4.2µM
COc1ccc(-n2c(SCc3ccc([N+](=O)[O-])cc3)nnc2-c2ccccc2)cc1	n	x	n	n	n	n
COCCCNc1ccn2nc(-c3ccc(Cl)cc3)cc2n1	x	x	x	x	x	n
N#Cc1c(-c2ccc(C(F)(F)F)cc2)cc(-c2ccccc2)[nH]c1=S	n	n	n	n	n	23.8µM
O=c1c2c(n3cnnc3n1C1CCCCC1)-c1ccccc1CC21CCCCC1	n	n	n	n	n	n
Cc1cc[n+](-c2[nH]c(=O)sc2/C=N/N=C(\[O-])c2ccccc2)cc1C	n	n	u	n	u	24µM
Cc1ccc(C(=O)NC2CCN(CCCC(=O)c3ccc(F)cc3)CC2)cc1	n	n	n	n	n	n
SMILES	FBPA coupling cs	GALK inhibitor	USP1-UAF1 inh	VDR inh	USP2a inh	PLK1 PBD block
O=C(N/N=C/c1cc(Br)c(Br)o1)c1cccnc1	-55.3	n	u	n	n	n
CCc1ccc(C(=O)COC(=O)c2cccs2)cc1	n	n	n	n	n	n
Cc1cccc(NC(=O)CC2SC(=O)N(c3ccccc3)C2=O)c1 (stereo unspecified)	n	n	n	u	n	15µM
CN1CCC(N(C)C(=S)NC(=O)c2cc(-c3cccc(Br)c3)nc3ccccc23)CC1	n	n	n	n	n	21µM
C=CCn1c(C)cc(C(=O)CSc2nc3ccccc3c(=O)[nH]2)c1C	n	n	n	n	n	12µM
Cc1ccc(NS(=O)(=O)c2ccc(NC(=O)C(C)Sc3ccc(Cl)cc3)cc2)c(C)c1 (stereo unspecified)	n	n	n	n	n	30µM
COc1ccccc1CNc1nc(-c2ccc(C(=O)N(C)C)cc2)nc2ccccc12	n	x	x	n	x	x
Cc1ccc(Cl)cc1N1CCN(Cc2nc3ccsc3c(=O)[nH]2)CC1	n	n	n	n	n	29.9µM
CCOc1cc(CNC)ccc1OCC(=O)NC(C)(C)C	n	n	n	n	n	n
CC(C)(C)CN1CCNC(=O)C1CC(=O)N1CCC(C(=O)N2CCOCC2)CC1 (stereo unspecified)	n	n	n	n	n	n
CCOCCCn1c(SCC(=O)NC2CCCC2)nc2ccccc2c1=O	x	n	n	u	n	27µM
Cc1cccnc1NC(=O)Cn1nc(-c2ccccc2)oc1=S	n	n	n	u	n	24µM
O=C1C(=O)N(CCCN2CCOCC2)C(c2ccc(Cl)cc2)/C1=C(\O)c1ccc2c(c1)OCCO2 (stereo unspecified)	x	n	n	u	n	24µM
Cc1ccc(/C=C2\C(=O)ON=C2c2ccccc2)o1	n	n	n	u	n	u
COc1ccc(/C=C2\C(=O)ON=C2c2ccccc2)cc1	n	n	n	u	n	1.5µM
Cn1c(Cn2c(=O)sc3ccccc32)nnc1SCC(=O)NC1CCCC1	n	n	n	n	n	24µM
CCC(=O)Nc1sc2c(c1C(=O)Nc1cccc(C)c1)CCCC2	x	x	n	n	x	x
Cc1nnc(NC(=O)CSc2nnc(-c3ccco3)n2C(C)C)s1	n	n	n	u	n	n
CCC1CN(C(=O)N2CCC(C(=O)NCc3cccc(F)c3)CC2)c2ccccc2O1 (stereo unspecified)	x	n	n	n	n	n
CN(C)C(=S)NC(=O)C12CC3CC(C)(CC(C)(C3)C1)C2	n	n	n	n	n	n
Cc1ccc(S(=O)(=O)N(Cc2cc3ccccc3[nH]c2=O)c2cccc(C)c2)cc1	n	n	n	n	n	30µM

Screening results from PubChem BioAssay.
